# Results: article PMC7862700, “An all-to-all approach to the identification of sequence-specific readers for epigenetic DNA modifications on cytosine”
# Key:
# Experiment in all cases: DAPPL (digital affinity profiling via proximity ligation, sequencing); 10 mM Tris-HCl pH 7.5, 50 mM NaCl, 1 mM DTT, 4% glycerol, room temperature, 30 min; GST-TFs on glutathione beads, 16-mer random dsDNA library, 0.1% formaldehyde crosslink after washing; high values mean tight binding
# FLI1 = molecular target: T1, FLI1 (Homo sapiens, UniProt Q01543 1-452); conditions: protein: recombinant; tags: N-terminal GST; dsDNA, one strand shown
# T1 sequence: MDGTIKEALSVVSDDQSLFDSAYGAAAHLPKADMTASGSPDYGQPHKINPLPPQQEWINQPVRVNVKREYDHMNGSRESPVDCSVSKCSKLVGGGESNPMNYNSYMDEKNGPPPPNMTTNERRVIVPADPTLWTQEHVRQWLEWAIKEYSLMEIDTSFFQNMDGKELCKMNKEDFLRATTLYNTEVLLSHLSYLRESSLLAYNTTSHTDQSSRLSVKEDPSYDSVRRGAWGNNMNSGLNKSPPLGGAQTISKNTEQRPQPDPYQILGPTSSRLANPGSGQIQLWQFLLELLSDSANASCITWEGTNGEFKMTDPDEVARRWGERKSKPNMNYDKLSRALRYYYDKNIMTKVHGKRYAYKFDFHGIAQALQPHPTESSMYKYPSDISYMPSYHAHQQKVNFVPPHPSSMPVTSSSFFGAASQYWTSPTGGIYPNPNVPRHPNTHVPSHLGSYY
# Method in brief: (§1)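 Each value of binding signal is a hexamer's read frequency for a factor divided by the same hexamer's frequency in the tag-only sample. Barcoded, bead-captured GST fusions of human transcription factors made in yeast were pooled with that sample and incubated with 200 nmole of a random double-stranded 16-mer DNA library in Tris/NaCl/DTT/glycerol buffer at room temperature for 30 min. Washing, 0.1% formaldehyde crosslinking, proximity ligation, PCR and Illumina NextSeq500 sequencing followed.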
# ELK1 = molecular target: T2, ELK1 (Homo sapiens, UniProt P19419 1-428); conditions: protein: recombinant; tags: N-terminal GST; dsDNA, one strand shown
# T2 sequence: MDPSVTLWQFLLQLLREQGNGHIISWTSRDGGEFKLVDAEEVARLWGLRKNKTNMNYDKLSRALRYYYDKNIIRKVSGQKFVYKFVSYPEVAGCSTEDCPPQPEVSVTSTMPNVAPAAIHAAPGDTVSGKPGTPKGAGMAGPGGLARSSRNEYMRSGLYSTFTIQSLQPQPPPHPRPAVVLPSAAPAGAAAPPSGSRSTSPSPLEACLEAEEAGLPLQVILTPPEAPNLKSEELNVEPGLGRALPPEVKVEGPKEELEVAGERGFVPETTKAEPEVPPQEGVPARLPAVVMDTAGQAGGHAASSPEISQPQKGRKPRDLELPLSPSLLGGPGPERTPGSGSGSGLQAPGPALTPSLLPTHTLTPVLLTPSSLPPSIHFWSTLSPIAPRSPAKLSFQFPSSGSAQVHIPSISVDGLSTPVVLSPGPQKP
# Method in brief: as §1
# GABPA = molecular target: T3, GABPA (Homo sapiens, UniProt Q06546 1-454); conditions: protein: recombinant; tags: N-terminal GST; dsDNA, one strand shown
# T3 sequence: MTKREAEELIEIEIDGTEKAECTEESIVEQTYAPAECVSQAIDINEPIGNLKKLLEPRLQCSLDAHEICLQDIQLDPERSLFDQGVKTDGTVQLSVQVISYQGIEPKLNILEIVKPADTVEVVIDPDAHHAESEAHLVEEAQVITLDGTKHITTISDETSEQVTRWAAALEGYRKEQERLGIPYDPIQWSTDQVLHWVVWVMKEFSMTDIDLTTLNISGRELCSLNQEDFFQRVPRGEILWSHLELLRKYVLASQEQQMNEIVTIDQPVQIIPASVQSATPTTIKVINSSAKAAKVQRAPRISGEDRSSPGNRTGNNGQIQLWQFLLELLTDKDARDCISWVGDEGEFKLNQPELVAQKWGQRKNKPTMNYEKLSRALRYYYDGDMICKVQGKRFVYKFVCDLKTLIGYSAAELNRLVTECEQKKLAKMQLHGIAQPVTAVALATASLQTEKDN
# Method in brief: as §1
# ERG = molecular target: T4, ERG (Homo sapiens, UniProt P11308 1-479); conditions: protein: recombinant; tags: N-terminal GST; dsDNA, one strand shown
# T4 sequence: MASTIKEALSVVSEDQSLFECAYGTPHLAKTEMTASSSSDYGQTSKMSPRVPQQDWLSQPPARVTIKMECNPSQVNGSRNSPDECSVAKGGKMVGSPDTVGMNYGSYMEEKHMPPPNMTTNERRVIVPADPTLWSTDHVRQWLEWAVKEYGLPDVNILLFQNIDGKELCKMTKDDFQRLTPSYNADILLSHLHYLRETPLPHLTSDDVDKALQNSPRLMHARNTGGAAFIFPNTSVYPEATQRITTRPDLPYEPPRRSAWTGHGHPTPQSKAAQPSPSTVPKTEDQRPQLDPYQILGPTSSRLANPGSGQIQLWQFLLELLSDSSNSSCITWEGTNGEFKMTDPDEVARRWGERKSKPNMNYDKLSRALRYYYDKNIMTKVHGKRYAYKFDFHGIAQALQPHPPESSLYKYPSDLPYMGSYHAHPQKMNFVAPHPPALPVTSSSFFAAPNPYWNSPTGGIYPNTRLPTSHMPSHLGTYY
# Method in brief: as §1
# ELF1 = ELF1 (Homo sapiens, UniProt P32519 1-619); conditions: protein: recombinant; tags: N-terminal GST; dsDNA, one strand shown
# Sequence of ELF1 (P32519 whole entry): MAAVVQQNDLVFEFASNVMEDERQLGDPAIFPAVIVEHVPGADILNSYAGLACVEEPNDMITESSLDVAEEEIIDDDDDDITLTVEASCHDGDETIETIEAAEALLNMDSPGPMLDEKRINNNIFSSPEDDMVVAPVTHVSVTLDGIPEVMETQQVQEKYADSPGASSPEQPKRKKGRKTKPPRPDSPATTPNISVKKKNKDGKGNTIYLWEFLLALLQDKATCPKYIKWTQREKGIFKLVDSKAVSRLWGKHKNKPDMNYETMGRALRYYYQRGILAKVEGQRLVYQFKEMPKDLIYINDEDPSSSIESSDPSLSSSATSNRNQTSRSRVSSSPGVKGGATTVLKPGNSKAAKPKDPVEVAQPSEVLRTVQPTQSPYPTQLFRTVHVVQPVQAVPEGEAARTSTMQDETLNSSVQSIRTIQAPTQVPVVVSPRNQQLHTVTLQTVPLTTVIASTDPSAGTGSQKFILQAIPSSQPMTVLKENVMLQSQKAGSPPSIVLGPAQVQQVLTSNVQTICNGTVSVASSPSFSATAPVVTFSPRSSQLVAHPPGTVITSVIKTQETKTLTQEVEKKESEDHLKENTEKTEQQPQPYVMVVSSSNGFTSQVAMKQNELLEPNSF
# Method in brief: as §1
# EHF = molecular target: T5, EHF (Homo sapiens, UniProt Q9NZC4 1-300); conditions: protein: recombinant; tags: N-terminal GST; dsDNA, one strand shown
# T5 sequence: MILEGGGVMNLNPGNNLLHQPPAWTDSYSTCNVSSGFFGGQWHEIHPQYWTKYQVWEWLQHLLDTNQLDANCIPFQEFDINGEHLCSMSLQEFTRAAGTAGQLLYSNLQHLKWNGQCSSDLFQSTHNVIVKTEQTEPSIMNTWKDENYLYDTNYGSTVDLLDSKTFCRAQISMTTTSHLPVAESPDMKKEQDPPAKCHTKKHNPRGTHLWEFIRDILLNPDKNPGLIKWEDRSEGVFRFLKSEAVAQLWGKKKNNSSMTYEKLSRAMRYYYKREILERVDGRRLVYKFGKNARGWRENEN
# Method in brief: as §1
# SPI1 = SPI1 (Homo sapiens, UniProt P17947 1-270); conditions: protein: recombinant; tags: N-terminal GST; dsDNA, one strand shown
# Method in brief: as §1
# SPIB = SPIB (Homo sapiens, UniProt Q01892 1-262); conditions: protein: recombinant; tags: N-terminal GST; dsDNA, one strand shown
# Sequence of SPIB (Q01892 whole entry): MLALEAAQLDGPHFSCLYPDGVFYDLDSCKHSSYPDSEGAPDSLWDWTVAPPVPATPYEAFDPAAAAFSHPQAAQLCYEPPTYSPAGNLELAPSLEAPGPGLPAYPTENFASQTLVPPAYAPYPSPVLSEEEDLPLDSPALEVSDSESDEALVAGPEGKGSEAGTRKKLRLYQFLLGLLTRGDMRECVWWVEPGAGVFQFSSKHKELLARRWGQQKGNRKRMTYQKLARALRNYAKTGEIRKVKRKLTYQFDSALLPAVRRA
# Method in brief: as §1
# ELK3 = molecular target: T6, ELK3 (Homo sapiens, UniProt P41970 1-407); conditions: protein: recombinant; tags: N-terminal GST; dsDNA, one strand shown
# T6 sequence: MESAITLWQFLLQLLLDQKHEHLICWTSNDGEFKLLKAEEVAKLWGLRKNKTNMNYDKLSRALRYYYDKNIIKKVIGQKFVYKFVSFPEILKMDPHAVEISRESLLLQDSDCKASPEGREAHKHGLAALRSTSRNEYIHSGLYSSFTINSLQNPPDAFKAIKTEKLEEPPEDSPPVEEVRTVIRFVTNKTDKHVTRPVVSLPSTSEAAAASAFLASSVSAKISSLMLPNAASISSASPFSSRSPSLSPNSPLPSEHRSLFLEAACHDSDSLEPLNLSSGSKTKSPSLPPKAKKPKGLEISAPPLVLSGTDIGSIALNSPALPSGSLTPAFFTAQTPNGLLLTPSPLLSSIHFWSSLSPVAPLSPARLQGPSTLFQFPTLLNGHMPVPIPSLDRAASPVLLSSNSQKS
# Method in brief: as §1
# FEV = molecular target: T7, FEV (Homo sapiens, UniProt Q99581 1-238); conditions: protein: recombinant; tags: N-terminal GST; dsDNA, one strand shown
# T7 sequence: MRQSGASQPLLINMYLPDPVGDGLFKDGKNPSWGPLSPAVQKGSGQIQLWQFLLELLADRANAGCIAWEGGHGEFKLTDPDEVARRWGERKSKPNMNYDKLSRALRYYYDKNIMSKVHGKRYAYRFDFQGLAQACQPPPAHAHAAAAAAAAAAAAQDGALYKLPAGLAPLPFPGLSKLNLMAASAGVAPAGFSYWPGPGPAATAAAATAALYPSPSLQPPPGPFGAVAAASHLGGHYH
# Method in brief: as §1
# ETV5 = ETV5 (Homo sapiens, UniProt P41161 1-510); conditions: protein: recombinant; tags: N-terminal GST; dsDNA, one strand shown
# Sequence of ETV5 (P41161 whole entry): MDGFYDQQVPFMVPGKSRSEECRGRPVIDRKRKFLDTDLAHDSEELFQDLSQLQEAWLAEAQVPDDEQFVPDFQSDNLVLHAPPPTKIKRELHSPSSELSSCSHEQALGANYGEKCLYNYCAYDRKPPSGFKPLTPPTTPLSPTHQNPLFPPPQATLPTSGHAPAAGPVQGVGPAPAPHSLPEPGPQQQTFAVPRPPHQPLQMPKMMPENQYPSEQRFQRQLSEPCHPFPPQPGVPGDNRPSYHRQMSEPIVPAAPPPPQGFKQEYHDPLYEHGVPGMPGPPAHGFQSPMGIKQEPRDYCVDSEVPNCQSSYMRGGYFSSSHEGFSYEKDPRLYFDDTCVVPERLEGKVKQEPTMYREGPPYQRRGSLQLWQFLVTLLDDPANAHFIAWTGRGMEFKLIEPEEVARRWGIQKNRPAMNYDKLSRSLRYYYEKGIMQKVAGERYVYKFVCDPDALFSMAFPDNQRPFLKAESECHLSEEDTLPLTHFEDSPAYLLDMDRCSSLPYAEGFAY
# Method in brief: as §1
# HSF1 = HSF1 (Homo sapiens, UniProt Q00613 1-529); conditions: protein: recombinant; tags: N-terminal GST; chain copies: 3; dsDNA, one strand shown
# Sequence of HSF1 (Q00613 whole entry): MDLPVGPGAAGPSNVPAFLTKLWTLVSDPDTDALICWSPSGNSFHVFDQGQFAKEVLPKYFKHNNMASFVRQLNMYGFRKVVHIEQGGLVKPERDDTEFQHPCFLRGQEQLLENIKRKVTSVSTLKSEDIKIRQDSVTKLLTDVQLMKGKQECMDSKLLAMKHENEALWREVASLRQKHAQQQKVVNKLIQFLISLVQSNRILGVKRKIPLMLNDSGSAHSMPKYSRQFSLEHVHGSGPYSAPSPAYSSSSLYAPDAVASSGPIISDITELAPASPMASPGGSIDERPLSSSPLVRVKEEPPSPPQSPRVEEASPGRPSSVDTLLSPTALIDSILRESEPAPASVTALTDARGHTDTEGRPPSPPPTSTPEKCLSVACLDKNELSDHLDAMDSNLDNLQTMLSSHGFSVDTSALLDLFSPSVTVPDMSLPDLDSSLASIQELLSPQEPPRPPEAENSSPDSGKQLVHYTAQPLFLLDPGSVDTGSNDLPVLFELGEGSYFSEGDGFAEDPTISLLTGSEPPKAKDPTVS
# Method in brief: as §1
# SPIC = molecular target: T8, SPIC (Homo sapiens, UniProt Q8N5J4 1-248); conditions: protein: recombinant; tags: N-terminal GST; dsDNA, one strand shown
# T8 sequence: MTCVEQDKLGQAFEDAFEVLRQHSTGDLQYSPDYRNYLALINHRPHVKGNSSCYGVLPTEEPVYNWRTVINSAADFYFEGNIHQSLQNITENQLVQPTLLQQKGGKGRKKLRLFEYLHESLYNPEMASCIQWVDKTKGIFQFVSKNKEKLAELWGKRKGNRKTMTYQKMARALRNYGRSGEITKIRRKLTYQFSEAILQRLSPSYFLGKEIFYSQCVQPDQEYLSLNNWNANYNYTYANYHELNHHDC
# Method in brief: as §1
# ELF4 = ELF4 (Homo sapiens, UniProt Q99607 1-663); conditions: protein: recombinant; tags: N-terminal GST; dsDNA, one strand shown
# Sequence of ELF4 (Q99607 whole entry): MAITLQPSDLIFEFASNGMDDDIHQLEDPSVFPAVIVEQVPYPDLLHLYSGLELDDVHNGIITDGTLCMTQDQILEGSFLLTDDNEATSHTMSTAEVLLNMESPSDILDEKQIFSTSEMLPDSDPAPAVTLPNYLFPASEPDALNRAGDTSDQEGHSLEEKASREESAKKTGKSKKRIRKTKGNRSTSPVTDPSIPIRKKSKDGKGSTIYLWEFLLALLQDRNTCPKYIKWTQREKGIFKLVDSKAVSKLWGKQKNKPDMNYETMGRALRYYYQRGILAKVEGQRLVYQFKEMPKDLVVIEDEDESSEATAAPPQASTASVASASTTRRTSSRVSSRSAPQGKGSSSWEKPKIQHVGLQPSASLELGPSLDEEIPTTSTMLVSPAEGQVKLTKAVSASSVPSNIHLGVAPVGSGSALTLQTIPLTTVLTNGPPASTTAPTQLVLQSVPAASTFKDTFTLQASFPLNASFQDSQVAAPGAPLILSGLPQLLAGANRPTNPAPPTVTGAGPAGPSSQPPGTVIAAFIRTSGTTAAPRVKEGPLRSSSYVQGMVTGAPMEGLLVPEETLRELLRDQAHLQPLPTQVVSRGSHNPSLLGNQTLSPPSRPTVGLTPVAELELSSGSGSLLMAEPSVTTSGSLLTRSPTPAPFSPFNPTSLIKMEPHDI
# Method in brief: as §1
# ELK4 = molecular target: T9, ELK4 (Homo sapiens, UniProt P28324-2 1-405); conditions: protein: recombinant; tags: N-terminal GST; dsDNA, one strand shown
# T9 sequence: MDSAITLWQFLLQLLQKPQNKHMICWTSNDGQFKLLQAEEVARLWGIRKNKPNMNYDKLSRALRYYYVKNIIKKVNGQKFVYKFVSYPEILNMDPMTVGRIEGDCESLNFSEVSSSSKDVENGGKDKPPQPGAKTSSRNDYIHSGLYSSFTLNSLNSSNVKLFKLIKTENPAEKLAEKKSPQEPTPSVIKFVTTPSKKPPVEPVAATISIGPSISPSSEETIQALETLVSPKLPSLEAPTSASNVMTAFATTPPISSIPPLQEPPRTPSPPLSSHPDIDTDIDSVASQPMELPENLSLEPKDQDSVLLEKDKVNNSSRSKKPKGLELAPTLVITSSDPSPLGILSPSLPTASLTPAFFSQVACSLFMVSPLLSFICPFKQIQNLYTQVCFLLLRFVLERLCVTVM
# Method in brief: as §1
# ETV2 = molecular target: T10, ETV2 (Homo sapiens, UniProt O00321 1-342); conditions: protein: recombinant; tags: N-terminal GST; dsDNA, one strand shown
# T10 sequence: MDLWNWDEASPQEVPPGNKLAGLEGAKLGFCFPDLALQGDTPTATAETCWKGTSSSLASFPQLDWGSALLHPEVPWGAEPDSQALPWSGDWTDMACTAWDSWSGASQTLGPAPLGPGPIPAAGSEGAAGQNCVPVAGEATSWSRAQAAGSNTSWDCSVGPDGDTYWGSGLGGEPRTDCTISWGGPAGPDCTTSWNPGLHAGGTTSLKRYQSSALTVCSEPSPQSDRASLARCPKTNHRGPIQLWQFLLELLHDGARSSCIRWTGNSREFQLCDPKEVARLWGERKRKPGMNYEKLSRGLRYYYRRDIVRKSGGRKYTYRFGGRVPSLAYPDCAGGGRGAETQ
# Method in brief: as §1
# ELF3 = molecular target: T11, ELF3 (Homo sapiens, UniProt P78545 1-371); conditions: protein: recombinant; tags: N-terminal GST; dsDNA, one strand shown
# T11 sequence: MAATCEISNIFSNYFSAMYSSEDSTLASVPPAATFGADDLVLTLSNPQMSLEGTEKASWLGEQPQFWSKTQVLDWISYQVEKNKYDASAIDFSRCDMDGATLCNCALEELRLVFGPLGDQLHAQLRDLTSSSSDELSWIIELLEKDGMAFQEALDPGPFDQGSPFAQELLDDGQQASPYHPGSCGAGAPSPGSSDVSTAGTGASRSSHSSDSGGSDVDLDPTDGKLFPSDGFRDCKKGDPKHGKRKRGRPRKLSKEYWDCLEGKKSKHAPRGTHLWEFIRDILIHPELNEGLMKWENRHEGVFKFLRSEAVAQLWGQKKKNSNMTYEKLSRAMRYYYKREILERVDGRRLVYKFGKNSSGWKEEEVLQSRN
# Method in brief: as §1
# CRX = CRX (Homo sapiens, UniProt O43186 1-299); conditions: protein: recombinant; tags: N-terminal GST; dsDNA, one strand shown
# Sequence of CRX (O43186 whole entry): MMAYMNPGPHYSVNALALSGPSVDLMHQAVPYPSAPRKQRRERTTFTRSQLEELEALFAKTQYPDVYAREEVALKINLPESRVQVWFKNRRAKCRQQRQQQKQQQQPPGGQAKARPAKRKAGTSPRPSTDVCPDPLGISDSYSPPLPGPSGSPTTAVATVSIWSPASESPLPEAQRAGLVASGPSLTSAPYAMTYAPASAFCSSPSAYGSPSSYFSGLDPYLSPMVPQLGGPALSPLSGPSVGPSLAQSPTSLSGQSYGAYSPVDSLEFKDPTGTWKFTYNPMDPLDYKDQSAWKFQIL
# Method in brief: as §1
# ETV1 = ETV1 (Homo sapiens, UniProt P50549 1-477); conditions: protein: recombinant; tags: N-terminal GST; dsDNA, one strand shown
# Sequence of ETV1 (P50549 whole entry): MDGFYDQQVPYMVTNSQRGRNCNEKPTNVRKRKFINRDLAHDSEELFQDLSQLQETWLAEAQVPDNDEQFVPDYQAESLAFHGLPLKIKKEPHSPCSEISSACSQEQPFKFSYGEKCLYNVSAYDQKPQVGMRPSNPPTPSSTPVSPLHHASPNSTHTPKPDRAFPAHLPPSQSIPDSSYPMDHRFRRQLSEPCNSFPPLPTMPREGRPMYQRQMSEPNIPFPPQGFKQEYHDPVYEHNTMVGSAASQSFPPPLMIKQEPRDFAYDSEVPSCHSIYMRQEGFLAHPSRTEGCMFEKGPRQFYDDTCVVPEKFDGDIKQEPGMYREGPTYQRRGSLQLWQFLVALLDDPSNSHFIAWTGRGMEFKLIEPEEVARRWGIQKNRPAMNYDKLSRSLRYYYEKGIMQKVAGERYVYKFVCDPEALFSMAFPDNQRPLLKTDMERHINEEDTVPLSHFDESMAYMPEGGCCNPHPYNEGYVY
# Method in brief: as §1
sequence,measurement,setting,value
TCTTGT,binding signal,FLI1,"1.48 fold enrichment (6-mer frequency, TF over GST control)"
same,binding signal,ELK1,"1.64 fold enrichment (6-mer frequency, TF over GST control)"
same,binding signal,GABPA,"1.53 fold enrichment (6-mer frequency, TF over GST control)"
same,binding signal,ERG,"1.54 fold enrichment (6-mer frequency, TF over GST control)"
same,binding signal,ELF1,"1.53 fold enrichment (6-mer frequency, TF over GST control)"
same,binding signal,EHF,"1.57 fold enrichment (6-mer frequency, TF over GST control)"
same,binding signal,SPI1,"1.5 fold enrichment (6-mer frequency, TF over GST control)"
same,binding signal,SPIB,"1.55 fold enrichment (6-mer frequency, TF over GST control)"
same,binding signal,ELK3,"1.58 fold enrichment (6-mer frequency, TF over GST control)"
same,binding signal,FEV,"1.52 fold enrichment (6-mer frequency, TF over GST control)"
same,binding signal,ETV5,"1.49 fold enrichment (6-mer frequency, TF over GST control)"
same,binding signal,HSF1,"1.55 fold enrichment (6-mer frequency, TF over GST control)"
same,binding signal,SPIC,"1.39 fold enrichment (6-mer frequency, TF over GST control)"
same,binding signal,ELF4,"1.66 fold enrichment (6-mer frequency, TF over GST control)"
same,binding signal,ELK4,"1.49 fold enrichment (6-mer frequency, TF over GST control)"
same,binding signal,ETV2,"1.4 fold enrichment (6-mer frequency, TF over GST control)"
same,binding signal,ELF3,"1.55 fold enrichment (6-mer frequency, TF over GST control)"
same,binding signal,CRX,"1.48 fold enrichment (6-mer frequency, TF over GST control)"
same,binding signal,ETV1,"1.57 fold enrichment (6-mer frequency, TF over GST control)"
